# Screening results (PubChem BioAssay)
# Only some compounds are listed: those with a hit (about 7.3% of all), similar ones and a draw of the others.
# Rab9 promoter act: qHTS Assay for Rab9 Promoter Activators. Potency, µM (doses to about 9.22 µM), for inactives: at the highest dose activation, negative = inhibition, most hits filed as activators. Huh7 Rab9 promoter-luciferase reporter, luminescence, 24 h. AID 485297, 2010. 320,000 tested, 2.8% active; also: % of control where 0% means no effect; nearly all actives have a fitted effect of over 60% in size
#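 Huh7 cells stably carrying Rab9 promoter–luciferase reporter, plated 1500 cells/well, compound added after 2 h and incubated 24 h at 37 °C; luciferase luminescence then read after 10 min with detection reagent.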
# FLuc counter: qHTS profiling assay for firefly luciferase inhibitor/activator using purifed enzyme and Km concentrations of substrates (counterscreen for miR-21 project); Potency, µM (doses to about 57.5 µM), inactives show top-dose activity change, negative = inhibition, most hits filed as inhibitors; 360,000 tested, 6.9% active; Luciferin 4-monooxygenase (Photinus pyralis), P08659; AID 588342, 2011; purified FLuc, Km substrates, luminescence inhibition;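 also: plate controls were vehicle for no effect and reference inhibitor for full effect; nearly all actives have a fitted effect of over 55% in size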
# Target sequence (P08659 whole entry, looked up): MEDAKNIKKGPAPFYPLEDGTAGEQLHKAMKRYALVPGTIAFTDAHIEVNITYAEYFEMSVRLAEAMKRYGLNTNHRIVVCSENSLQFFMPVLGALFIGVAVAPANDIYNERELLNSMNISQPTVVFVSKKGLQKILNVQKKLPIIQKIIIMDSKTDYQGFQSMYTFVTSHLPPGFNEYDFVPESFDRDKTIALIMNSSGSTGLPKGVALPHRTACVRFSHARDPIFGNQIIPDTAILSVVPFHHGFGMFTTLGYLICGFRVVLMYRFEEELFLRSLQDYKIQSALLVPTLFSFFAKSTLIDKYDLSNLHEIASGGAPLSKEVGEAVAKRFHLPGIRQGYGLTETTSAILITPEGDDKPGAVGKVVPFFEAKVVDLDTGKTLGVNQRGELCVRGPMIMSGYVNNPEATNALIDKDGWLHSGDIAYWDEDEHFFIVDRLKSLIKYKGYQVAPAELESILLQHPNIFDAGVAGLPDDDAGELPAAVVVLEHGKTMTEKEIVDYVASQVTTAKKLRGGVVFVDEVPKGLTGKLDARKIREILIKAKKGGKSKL
#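 Biochemical qHTS of compounds, final roughly 60 µM downward over six points, against 10 nM purified firefly luciferase using Km concentrations of substrates (10 uM D-luciferin, 10 uM ATP) in Tris acetate pH 7.5 buffer; luminescence output.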
# SMN2 splice enh: qHTS Assay for Enhancers of SMN2 Splice Variant Expression. HEK293 SMN2-luciferase splicing reporter, luminescence, 30-36 h. Potency, µM (highest dose often 46.1 µM), for the others: at the highest dose activity change, positive = activation, usual class: activators. 210,000 tested, 2.8% active. AID 1458, 2008; also: % of control where 0% means no effect; nearly all actives have a fitted effect of over 55% in size
#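 HEK293 cells carry an SMN2 […]–luciferase reporter in which exon 7 inclusion puts luciferase in frame. Cells were plated 10-12 h before compound addition, then incubated 30-36 h at 37C. ONE-Glo luminescence was read; sodium butyrate at 4.5 mM final served as control.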
# Luc counter: Counterscreen for Luciferase (Kinase-Glo TM) Inhibition; Luciferin 4-monooxygenase (Photuris pensylvanica), Q27757; Kinase-Glo luciferase, ATP luminescence, 8 min; Potency, µM (titrated, usually from 38.3 µM), for the others: top-dose activity change, negative = inhibition, actives largely listed as inhibitors; 200,000 tested, 0.28% active; AID 1379, 2008; also: % is scaled to controls: 0 for no effect and ±100 for the full control effect; nearly all actives have a fitted effect of over 60% in size
#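 Compounds were added to a substrate mix at pH 7.2 (50 mM imidazole, 10 uM ATP, within the enzyme's linear range), followed by Kinase-Glo detection reagent; luminescence was measured after 8 minutes at ambient temperature.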
# NPC1 prom act: qHTS Assay for NPC1 Promoter Activators; AID 485313, 2010; 320,000 tested, 2.4% active; Huh7 NPC1 promoter luciferase reporter, 24 h; Potency, µM (doses to about 9.22 µM), for the others: at the top dose activation, usual class: activators; also: % of control where 0% means no effect; nearly all actives have a fitted effect of over 60% in size
#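 Luminescence from an NPC1 promoter-driven luciferase reporter in stably transfected Huh7 cells was measured after 24 h compound treatment at 37 °C, followed by 10 min ambient incubation with luciferase detection reagent.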
# ELG1 genotox: qHTS screen for small molecules that induce genotoxicity in human embryonic kidney (HEK293T) cells expressing luciferase-tagged ELG1 | Potency, µM (top dose mostly 46 µM), for inactives: top-dose activity change, positive = activation, usual class: activators | 330,000 tested, 1.3% active | HEK293T ELG1-luciferase reporter, luminescence, 16 h; also: % of control where 0% means no effect; nearly all actives have a fitted effect of over 60% in size
#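 Luminescence read-out: rising ELG1-luciferase signal, reflecting elevated ELG1 protein under genetic stress, flags genotoxic compounds. Cells were treated for 16 hr at 37 °C before ONE-Glo detection.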
# * = called active by the depositor; ? = inconclusive; / = no result given; [ ] = remark or other dose. Calls follow the shape of the dose curve; as a rule, active = well fitted curve in the direction sought with a large enough effect; inconclusive = small, poorly fitted or top-dose-only effect, or another doubt; inactive = no such curve, though single readings can be large; an effect the other way counts as inactive or inconclusive. Potency is read from the fitted curve at half-maximal effect.
SMILES,Rab9 promoter act,FLuc counter,SMN2 splice enh,Luc counter,NPC1 prom act,ELG1 genotox
COc1ccc(-c2cnnc(N/N=C/c3ccc(O)cc3)n2)cc1,18%,1.7µM*,27%,-3%,0%,?
Cc1ccc(CNC(=O)c2cnc3c(-c4ccccc4)c(C)nn3c2C)o1,/,-12%,/,/,/,/
O=C(Nc1cccnc1)c1ccc(COc2ccccc2Br)o1,-2%,?,-40%,-2%,-2%,13%
O=C(Nc1ccc(C(=O)c2ccccc2)cc1)c1ccccc1,2µM*,11µM*,/,/,3.5µM*,?
O=C(Nc1ccncc1)Nc1cccc(Cl)c1,6%,?,/,/,16%,-6%
CCc1ccc(NC(=O)C(C)n2nnc3sc(-c4ccccc4)cc3c2=O)cc1 (stereo not drawn),/,-16%,10%,/,/,/
COc1cc(/C=N/NC(=O)c2cc(-c3ccccc3)nc3ccccc23)cc(OC)c1O,2%,24µM*,/,/,-5%,-3%
Cc1ccc(NC2=CC(=O)CCC2)cc1C,-3%,0%,-13%,-1%,2%,0%
Cc1nc(N2CCOCC2)c2nc(-c3ccccc3)n(CCN(C)C)c2n1,/,/,0%,-6%,/,/
COc1ccc(Br)cc1/C=N/NC(=O)C[n+]1ccccc1,5%,-3%,/,/,-1%,1%
NC(=O)COc1ccc(NC(=O)OCc2ccccc2)cc1,17%,12µM*,21%,0%,20%,?
CN1c2ccccc2C(O)=C(C(=S)Nc2ccc(Cl)cc2)S1(=O)=O,-6%,19µM*,-18%,5%,-2%,-9%
CCCCC/C=C\C\C=C/C=C/C=C/[C@@H](SC[C@H](N)C(=O)NCC(=O)O)[C@@H](O)CCCC(=O)O,/,/,-10%,/,/,/
Fc1cc(Br)ccc1NC(=S)Nc1ccccc1,?,19µM*,18µM*,3%,?,9%
O=C(NCc1ccncc1)Nc1ccc2c(c1)OCO2,?,?,/,5%,-1%,7%
COc1cccc(NC(=O)CSc2ncc(S(=O)(=O)c3ccc(C)c(C)c3)c(=O)[nH]2)c1,/,?,-1%,/,/,/
C[C@@]12CCC(=O)C=C1CC[C@H]1C2[C@@H](O)C[C@]2(C)[C@@H]1CC[C@@]2(O)C(=O)CO (stereo partly drawn),/,/,11%[9.22 µM],-4%[7.66 µM],/,/
Cn1c(=O)c2c(-c3ccccc3)n3c(c2n(C)c1=O)C(c1ccc([N+](=O)[O-])cc1)Nc1ccccc1-3 (stereo not drawn),/,-4%,/,/,/,/
Cn1c(=O)n(C)c2cc(N3CCCCC3)c(NC(=O)c3ccc(Cl)cc3)cc21,/,-5%,3%,/,/,/
Cc1cccc2nc(CSc3ccccc3C(=O)O)cn12,?,15µM*,/,/,28%,8%
COc1cc(C)ccc1OCCCOc1ccccc1Br,1.4µM*,19µM*,3%,-3%,?,?
CC(C)(C)C(=O)NC1=NN(c2c(Cl)cc(Cl)cc2Cl)C(=O)C1,-3%,3%,/,-4%,-11%,-3%
Cc1cc(Nc2cccc(C(F)(F)F)c2)nc2ccc(NC(=O)c3ccc(N(C)C)cc3)cc12,/,0%,3%,/,/,/
CC(C)n1c(/N=C/c2c[nH]c3ccccc23)nc2ccccc21,-1%,2.7µM*,-10%,-3%,-3%,2%
COc1ccc(-c2cc(C(=O)N/N=C/c3cccnc3)c3cc(C)cc(C)c3n2)cc1,-2%,7.6µM*,/,/,-7%,-5%
SMILES,Rab9 promoter act,FLuc counter,SMN2 splice enh,Luc counter,NPC1 prom act,ELG1 genotox
Cc1cc(C)c2c(CC(=O)Nc3nnc(C(C)C)s3)coc2c1,/,0%,8%,/,/,/
Cc1cccc(-n2cc(CNCCN3CCOC3=O)c(-c3cccc(F)c3)n2)c1,12%,9.5µM*,/,/,-1%,3%
CCOc1ccccc1N(CC)C(=O)c1cc2c(=O)n(CC)c3ccccc3c2s1,/,-11%,-49%,/,/,/
O=C(O)Cc1ccc(NC(=O)Nc2cccc(Cl)c2)cc1,3%,17µM*,/,2%,-3%,3%
Cc1nn(-c2nc3ccccc3s2)c(N)c1-c1ccccc1,2.2µM*,1.9µM*,7.1µM*,-28%,2.5µM*,?
Cc1cc(C)c2nc(N3CCCC(C(=O)NC4CCCC4)C3)sc2c1 (stereo not drawn),?,9.5µM*,/,/,30%,7%[9.26 µM]
CN(C(=O)CSc1ncnc2ccccc12)C1CCCCC1,3.5µM*,15µM*,/,/,?,?
COc1cc(C(=O)Oc2ccccc2/C=N/NC(=O)c2ccc(C)cc2)cc(OC)c1OC,?,6µM*,-65%,0%,?,17%
COc1cccc(NC(=O)Cn2c(=O)n(Cc3ccc(F)cc3)c(=O)c3sc4ccccc4c32)c1,/,-2%,-15%,/,/,/
Cc1c([N+](=O)[O-])c(C(=O)N2CCCC2)nn1C,2%,-2%,10%,1%,-3%,2%
COC(=O)[C@@H]1[C@@H](C)N(CCc2cc(OC)c(OC)c(OC)c2)C(=O)N[C@H]1c1ccccc1,/,/,-2%[9.22 µM],-4%[7.66 µM],/,/
COc1ccc(OC)c(-c2csc(NC(=O)Cc3ccccc3)n2)c1,3%,11µM*,/,/,-1%,-20%
COc1ccc(NC(=O)CN(C)C(=O)c2ccc(S(=O)(=O)Nc3ccccc3F)cc2)cc1,-5%,13µM*,/,/,2%,23%
CCc1nnc(SC(CC)C(=O)Nc2ccc(OC)c(Cl)c2)c2cc3occc3n12 (stereo not drawn),/,-11%,/,/,/,/
O=C(NC1CC1)c1cccc(NC(=O)c2cn3ccccc3n2)c1,3.2µM*,/,/,/,?,12%
O=C(NCCc1nc2ccccc2n1Cc1ccc(Cl)cc1Cl)c1ccco1,/,-10%,-11%,/,/,/
COc1cc(C2c3c(oc4ccc(F)cc4c3=O)C(=O)N2Cc2ccc3c(c2)OCO3)ccc1O (stereo not drawn),/,3%,0%,/,/,/
Cc1cc(-c2ccccc2)nc(-c2ccccc2)c1C,?,0.17µM*,/,13µM*,12%,21µM*
O=C(Nc1ccccc1Cl)[C@H](CSCc1ccccc1)N1Cc2ccccc2C1=O,/,2%,-1%,/,/,/
O=C(NCc1ccccc1)C12CC3CC(CC(C3)C1)C2,29%,-1%,-8%,3%,-2%,-7%
CCCC(=O)Nc1cc(-c2nc3ncccc3o2)ccc1C,-1%,-12%,6%,2%,2%,11%
CC(C)NC(=O)CSc1nc(-c2ccccc2)cs1,2.5µM*,19µM*,?,1%,?,17%
CCOc1ccc(NC(=O)CSc2nnc3scc(-c4ccccc4)n23)cc1,/,-16%,-10%,/,/,/
O=C(CSc1nccn1-c1ccc(F)cc1)Nc1ccc(OC(F)(F)F)cc1,/,-1%,/,/,/,/
CCOC(=O)N1CCN(c2ccc(S(=O)(=O)N(Cc3ccccc3)Cc3ccccc3)cn2)CC1,-31%,1%,-69%,-2%,-20%,12µM*
CCCC(=O)Nc1cccc(-c2nc3cc(C)c(C)cc3o2)c1,4µM*,0.6µM*,?,-12%,2.2µM*,?
